# Reference: PubChem BioAssay AID2551 (National Center for Advancing Translational Sciences (NCATS), 2010)
# About 17,000 (5.5%) of roughly 310,000 compounds were called active. Roughly 11% stayed inconclusive and do not appear here. Only a selection was taken, and actives are over-represented in it overall. A number with no mark means an inactive call. The call rests on the fitted dose curve; in most records, active means well fitted inhibition curve with a large enough effect; inconclusive means small, poorly fitted or top-dose-only effect, or effect the other way; inactive means no such curve, though single readings can be large or run the other way.
# Molecular target: Nuclear receptor ROR-gamma (Mus musculus) (UniProt P51450)
# Sequence (P51450 whole entry, looked up): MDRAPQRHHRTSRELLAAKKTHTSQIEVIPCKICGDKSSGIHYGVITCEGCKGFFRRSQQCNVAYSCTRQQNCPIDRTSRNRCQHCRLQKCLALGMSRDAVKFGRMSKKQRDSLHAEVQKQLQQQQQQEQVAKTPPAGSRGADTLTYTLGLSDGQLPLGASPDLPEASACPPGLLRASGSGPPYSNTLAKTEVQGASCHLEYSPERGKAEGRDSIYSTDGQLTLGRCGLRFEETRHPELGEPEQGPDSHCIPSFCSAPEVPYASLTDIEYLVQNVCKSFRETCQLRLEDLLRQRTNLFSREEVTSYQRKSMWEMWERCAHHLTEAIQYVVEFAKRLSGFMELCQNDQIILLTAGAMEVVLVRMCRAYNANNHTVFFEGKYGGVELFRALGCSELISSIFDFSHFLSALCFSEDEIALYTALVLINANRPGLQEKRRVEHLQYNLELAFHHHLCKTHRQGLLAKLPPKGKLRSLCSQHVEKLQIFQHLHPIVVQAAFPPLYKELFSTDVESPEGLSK
# Assay: qHTS for inhibitors of ROR gamma transcriptional activity; further: nearly all actives have a fitted effect of over 60% in size
# Conditions: Drosophila S2 Gal4-RORgamma UAS-luciferase reporter, 20 h; series mostly up to 53.6 µM; activity change, negative = inhibition: at the top concentration
# Summary of the method: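 Drosophila Schneider cells stably carrying a metallothionein-driven Gal4 DBD–ROR gamma fusion and a UAS-Photinus luciferase reporter were exposed to compound for 1 hr, then induced with copper sulfate (700 uM final) for 20 hr at ambient temperature before luminescence reading.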
# On the % scale 0 is the no-effect control and ±100 the full control effect; potency means the concentration at half of the fitted maximal effect.
Compound,"activity change, negative = inhibition",Potency
CCCCCNC(=O)C1c2ccccc2Oc2ccccc21,-9.9%,
CCOC(=O)c1ccc(NC(=S)Nc2cc(C)cc(C)n2)cc1,,2 µM (active)
CCCCn1c(N)c(N(CCOC)C(=O)c2oc3ccc(OC)cc3c2C)c(=O)[nH]c1=O,-16.9%,
Cc1cc(=O)oc2c(C)c(OCC(=O)NCCc3ccc(S(N)(=O)=O)cc3)ccc12,-3.62%,
CCCc1nn(C)c2c(=O)[nH]c(-c3cc(S(N)(=O)=O)ccc3OCC)nc12,6.93%,
Cc1cccc(NC(=O)c2nc[nH]c2C(=O)NCC(=O)OCc2ccccc2)c1,,12.6 µM (active)
CC(=O)c1cccc(NC(=O)c2cc(C)nn2-c2ccccc2)c1,4.29%,
COc1ccc(NC(=O)CC2C(=O)NC3CCCCC3N2C(=O)c2ccc(F)cc2)cc1 (centres undefined),8.91%,
CCOc1ccc(N(CC(=O)NCCOc2ccccc2OC)S(=O)(=O)c2ccccc2)cc1,-29.8%,
C[C@H](NC(=O)c1nc[nH]c1C(=O)NCC(=O)OC(C)(C)C)C(=O)OCc1ccccc1,,11.2 µM (active)
COc1cccc(C2c3[nH]c4ccccc4c3CCN2Cc2cccc(C)n2)c1 (centres undefined),,12.6 µM (active)
CCCCC(C(=O)OCC(=O)c1ccc(OC)cc1)N1C(=O)c2ccccc2C1=O (centres undefined),28.3%,
CCCn1c(CCNc2nc(-c3ccc(OC)cc3)cs2)nc2ccccc21,,11.2 µM (active)
COc1cc(SC)ccc1C(=O)N(Cc1ccccc1)c1ccccc1,0.287%,
CCSc1ncc(Cl)c(C(=O)Nc2cc(C)ccc2C)n1,13.3%,
Cc1ccc(CCNC(=O)c2ccc3nc4ccccc4c(=O)n3c2)cc1,2.06%,
Oc1ccc(CN2CCN(c3ncccn3)CC2)cc1,-16.9%,
CC1CCN(C(=O)c2ccc3c(=O)n4c(nc3c2)CCCCC4)CC1,-0.982%,
CC(=O)Nc1ccc(C(=O)Nc2nc(-c3cc(C)n(Cc4ccccc4)c3C)cs2)cc1,3.29% [at 10 µM],
COc1ccc(C(=O)ON=C2c3ccccc3-c3ccccc32)cc1OC,-1.62%,
COc1ccc2[nH]c(C)c(CCN(Cc3cccs3)C(=S)Nc3ccccc3OC)c2c1,38.3%,
COc1cc(OC)cc(-c2nc(=S)n3ccsc3n2)c1,-4.05%,
C=CCn1c(=O)c(C(=O)NCc2ccc3c(c2)OCO3)c(O)c2ccccc21,-26.9%,
Cc1cccnc1NC(=O)c1cccc(S(=O)(=O)N2CCN(c3ccc(F)cc3)CC2)c1,-44%,
COc1cc(C(=O)Nc2cc(C(F)(F)F)ccc2N2CCOCC2)ccc1O,18.1%,
COc1ccc(/C=C/C(=O)Nc2cccnc2)cc1OC,37%,
CN(C(=O)C1CCN(c2ncnc3c2nc2n3CCCCC2)CC1)C1CCCCC1,27.8%,

Compound,"activity change, negative = inhibition",Potency
COc1ccc(OCCC(=O)c2ccc(OC)cc2)cc1,-24.6%,
COc1ccccc1N1CC(C(=O)Nc2nnc(SCC(=O)NCC3CCCO3)s2)CC1=O (centres undefined),2.4%,
O=C1CCC(C(=O)N2CCC(O)(c3ccccc3)CC2)CN1CCc1ccccc1 (centres undefined),1.71%,
Cc1ccc(SCCC(=O)NCc2ccccn2)cc1,,8.91 µM (active)
CCCOc1ccc(Cc2c(O)nc(N)[nH]c2=O)cc1C,1.22%,
CC(C)NC(=O)CCCn1c(=S)[nH]c2cc3c(cc2c1=O)OCO3,-17.2%,
COc1cc(NS(=O)(=O)c2ccc(NC(=S)NC(=O)c3ccccc3)cc2)nc(OC)n1,43.1%,
Cc1cc(O)ccc1-c1cnc2ccccc2n1,14.1%,
CCOC(=O)N1CCN(Cc2nc(N)nc(Nc3ccc(C)cc3)n2)CC1,-14.9%,
CCOC(=O)c1cnc(Nc2nc3ccccc3o2)nc1CSC(=S)N1CCCCC1,,0.447 µM (active)
COc1cc(/C=N/NC(=S)Nc2cccnc2)cc(OC)c1O,,6.31 µM (active)
Cn1cc([N+](=O)[O-])c(C(=O)Nc2cnn(Cc3ccc(F)cc3)c2)n1,39.6%,
Cc1nc(=O)c(-c2ccccc2)c(C)n1-c1ccc(Br)cc1,2.1%,
COc1ccc(S(=O)(=O)N2CCC(C(=O)NCc3ccco3)CC2)cc1C,-9.61%,
CC(C(=O)N1CCN(c2ccccc2F)CC1)c1ccc([N+](=O)[O-])cc1 (centres undefined),32.2%,
Cc1ccc(-n2[nH]c(C)c(/C=N/N3C(=O)c4cccc5cccc(c45)C3=O)c2=O)cc1,,6.31 µM (active)
Cc1ccc(/C=N/NC(=O)CNC(=O)COc2ccccc2)o1,14.7%,
Cc1ccc(C(=O)O)cc1NC(=O)c1ccc(Cn2nc(C)c(Cl)c2C)o1,5.12%,
O=C(O)c1cccc(S(=O)(=O)Nc2ccc(O)cc2Sc2nc3ccccc3s2)c1,,10 µM (active)
CC(C)c1ccc(NC(=O)[C@@H](NC(=O)N2CC(=O)Nc3ccccc32)C(C)C)cc1,34%,
COc1ccc(NS(=O)(=O)c2cccc3nsnc23)cc1Cl,20.8%,
COc1ccc(CC(=O)NC2CCSc3ccccc32)cc1OC (centres undefined),7.66%,
COc1ccc(/C=C2\SC(=O)N(CCC(=O)NC3CCS(=O)(=O)C3)C2=O)cc1 (centres undefined),-44.2%,
CSCc1nnc(NC(=O)c2ccc(S(=O)(=O)N3CCCCC3C)cc2)o1 (centres undefined),,1 µM (active)
NC(=O)Cc1nc2scc(-c3ccc(Cl)cc3)c2c(=O)[nH]1,29.3%,
COc1ccc(/C=N/NC(=O)C2CC2)c(OC)c1OC,21.1%,
Cc1cnc(C)c(N2CCN(C(=O)C3CCC(=O)N(CCc4cccc(F)c4)C3)CC2)n1 (centres undefined),1.08%,
